# From PubChem BioAssay AID1159580 (chemical genetic matrix, 2015)
# Out of some 5,500 compounds screened, about 2,000 (36%) were called active. About 18% were inconclusive and are not listed. Some of the results follow. Values without a mark were called inactive. Rule as the data show it: active = normalized growth mostly below about 0.91 (no sharp cut-off); inconclusive = no clear call, values can overlap the other calls; inactive = mostly above about 0.92.
# Assay: chemical genetic growth profiling, strain panel (AID 1159580);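 also: tested at 20 µM; growth read once vehicle control cultures reached saturation at 30 °C; 1 = growth at the plate median or of vehicle wells; lower values mean less growth of the strain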
# Conditions: S. cerevisiae deletion strains, growth OD
# [1] = locus YHR030C, strain SLT2, active compounds read low
# [2] = locus YHR079C, strain IRE1, active compounds read low
# [3] = locus YJL095W, strain BCK1, active compounds read low
# [4] = locus YJR066W, strain TOR1, active compounds read low
# [5] = locus YLR113W, strain HOG1, active compounds read low
# [6] = locus YNL183C, strain NPR1, active compounds read low
# [7] = locus YOR231W, strain MKK1, active compounds read low
# [8] = locus YPL256C, strain CLN2, active compounds read low
smiles,measurement,setting,value
O=C(Nc1ccc(F)cc1F)c1cc(Cl)c(-n2cccc2)c(Cl)c1,normalized growth,"locus YAR019C, strain CDC15, active compounds read low",0.975
same,normalized growth,"locus YBL105C, strain PKC1, active compounds read low",0.972
same,normalized growth,"locus YBR135W, strain CKS1, active compounds read low",0.971
same,normalized growth,"locus YBR136W, strain MEC1, active compounds read low",0.969
same,normalized growth,"locus YBR160W, strain CDC28, active compounds read low",0.973
same,normalized growth,"locus YDL017W, strain CDC7, active compounds read low",0.974
same,normalized growth,"locus YDL028C, strain MPS1, active compounds read low",0.969
same,normalized growth,"locus YDL101C, strain DUN1, active compounds read low",0.984
same,normalized growth,"locus YDL108W, strain KIN28, active compounds read low",0.974
same,normalized growth,"locus YDL132W, strain cdc53, active compounds read low",0.976
same,normalized growth,"locus YDL214C, strain PRR2, active compounds read low",0.942
same,normalized growth,"locus YDR052C, strain DBF4, active compounds read low",0.98
same,normalized growth,"locus YDR054C, strain cdc34, active compounds read low",0.961
same,normalized growth,"locus YDR226W, strain ADK1, active compounds read low",0.97
same,normalized growth,"locus YDR477W, strain SNF1, active compounds read low",0.936
same,normalized growth,"locus YER123W, strain YCK3, active compounds read low",0.905
same,normalized growth,"locus YER133W, strain GLC7, active compounds read low",0.898
same,normalized growth,"locus YFL009W, strain cdc4, active compounds read low",0.97
same,normalized growth,"locus YFL029C, strain CAK1, active compounds read low",0.967
same,normalized growth,"locus YFR003C, strain YPI1, active compounds read low",0.975
same,normalized growth,"locus YFR019W, strain FAB1, active compounds read low",0.944
same,normalized growth,"locus YFR028C, strain CDC14, active compounds read low",0.977
same,normalized growth,"locus YGR040W, strain KSS1, active compounds read low",0.94
same,normalized growth,"locus YGR052W, strain FMP48, active compounds read low",0.984
same,normalized growth,"locus YGR092W, strain DBF2, active compounds read low",0.942
same,normalized growth,[1],0.784 (active)
same,normalized growth,[2],0.864
same,normalized growth,"locus YHR082C, strain KSP1, active compounds read low",1.05
same,normalized growth,"locus YHR205W, strain SCH9, active compounds read low",0.911
same,normalized growth,"locus YIL147C, strain SLN1, active compounds read low",0.976
same,normalized growth,[3],0.866
same,normalized growth,"locus YJL128C, strain PBS2, active compounds read low",0.953
same,normalized growth,"locus YJL157C, strain FAR1, active compounds read low",0.934
same,normalized growth,"locus YJR016C, strain ILV3, active compounds read low",0.985
same,normalized growth,"locus YJR066W, strain TOR1 (second series), active compounds read low",0.869
same,normalized growth,[4],0.993
same,normalized growth,"locus YKL048C, strain ELM1, active compounds read low",0.953
same,normalized growth,"locus YKL067W, strain YNK1, active compounds read low",0.928
same,normalized growth,"locus YKL101W, strain HSL1, active compounds read low",0.929
same,normalized growth,"locus YKL193C, strain SDS22, active compounds read low",0.983
same,normalized growth,"locus YKL203C, strain TOR2, active compounds read low",0.968
same,normalized growth,[5],0.788 (active)
same,normalized growth,"locus YLR133W, strain CKI1, active compounds read low",0.942
same,normalized growth,"locus YLR403W, strain SFP1, active compounds read low",0.902
same,normalized growth,"locus YML070W, strain DAK1, active compounds read low",0.925
same,normalized growth,"locus YMR001C, strain CDC5, active compounds read low",0.973
same,normalized growth,"locus YMR205C, strain PFK2 (second series), active compounds read low",0.959
same,normalized growth,"locus YMR277W, strain FCP1, active compounds read low",0.963
same,normalized growth,"locus YNL006W, strain LST8, active compounds read low",0.977
same,normalized growth,"locus YNL020C, strain ARK1, active compounds read low",0.911
same,normalized growth,"locus YNL161W, strain CBK1, active compounds read low",0.967
same,normalized growth,[6],0.951
same,normalized growth,"locus YNL207W, strain RIO2, active compounds read low",0.97
same,normalized growth,"locus YNL222W, strain SSU72, active compounds read low",0.977
same,normalized growth,"locus YNL307C, strain MCK1 (second series), active compounds read low",0.926
same,normalized growth,"locus YOL078W, strain AVO1, active compounds read low",0.981
same,normalized growth,"locus YOL136C, strain PFK27, active compounds read low",0.925
same,normalized growth,"locus YOR061W, strain CKA2, active compounds read low",0.926
same,normalized growth,"locus YOR119C, strain RIO1, active compounds read low",0.999
same,normalized growth,[7],0.88
same,normalized growth,"locus YOR329C, strain SCD5, active compounds read low",0.968
same,normalized growth,"locus YPL031C, strain PHO85, active compounds read low",0.922
same,normalized growth,"locus YPL153C, strain RAD53, active compounds read low",0.928
same,normalized growth,"locus YPL204W, strain HRR25, active compounds read low",0.908
same,normalized growth,"locus YPL209C, strain IPL1, active compounds read low",0.975
same,normalized growth,[8],0.829 (active)
same,normalized growth,"locus YPR025C, strain CCL1, active compounds read low",0.968
same,normalized growth,"locus YPR106W, strain ISR1, active compounds read low",0.978
same,normalized growth,"locus YPR111W, strain DBF20, active compounds read low",0.962
same,normalized growth,"strain NNK1, active compounds read low",0.977
same,normalized growth,"strain TSCII, active compounds read low",0.968
CN(C)[C@@H]1C(=O)C(C(=O)NCN2CCCC2)=C(O)[C@@]2(O)C(=O)C3=C(O)c4c(O)cccc4[C@@](C)(O)[C@H]3C[C@@H]12,normalized growth,"locus YAL021C, strain ccr4, active compounds read low",0.935
same,normalized growth,"locus YAL026C, strain drs2, active compounds read low",0.976
same,normalized growth,"locus YAL030W, strain snc1, active compounds read low",0.994
same,normalized growth,"locus YBL061C, strain skt5, active compounds read low",0.999
same,normalized growth,"locus YBR009C, strain hhf1, active compounds read low",0.965
same,normalized growth,"locus YBR023C, strain chs3, active compounds read low",0.992
same,normalized growth,"locus YBR171W, strain sec66, active compounds read low",1.02
same,normalized growth,"locus YBR231C, strain swc5, active compounds read low",0.974
same,normalized growth,"locus YBR279W, strain paf1, active compounds read low",1
same,normalized growth,"locus YCL011C, strain gbp2, active compounds read low",0.94
same,normalized growth,"locus YCL016C, strain dcc1, active compounds read low",0.997
same,normalized growth,"locus YCL061C, strain MRC1, active compounds read low",0.997
same,normalized growth,"locus YCL069W, strain vba3, active compounds read low",1.02
same,normalized growth,"locus YCR088W, strain abp1, active compounds read low",1.01
same,normalized growth,"locus YDL005C, strain med2, active compounds read low",1.04
same,normalized growth,"locus YDL040C, strain nat1, active compounds read low",1.02
same,normalized growth,"locus YDR001C, strain nth1, active compounds read low",1.01
same,normalized growth,"locus YDR069C, strain doa4, active compounds read low",0.942
same,normalized growth,"locus YDR137W, strain rgp1, active compounds read low",0.922
same,normalized growth,"locus YDR159W, strain sac3, active compounds read low",1.04
same,normalized growth,"locus YDR195W, strain ref2",1.11
same,normalized growth,"locus YDR297W, strain sur2, active compounds read low",0.985
same,normalized growth,"locus YDR334W, strain swr1, active compounds read low",0.994
same,normalized growth,"locus YDR335W, strain msn5, active compounds read low",1
same,normalized growth,"locus YDR392W, strain spt3, active compounds read low",0.908
same,normalized growth,"locus YEL003W, strain gim4, active compounds read low",0.732 (active)
same,normalized growth,"locus YEL037C, strain rad23, active compounds read low",1
same,normalized growth,"locus YEL061C, strain CIN8 (second series), active compounds read low",1.01
same,normalized growth,"locus YER015W, strain faa2, active compounds read low",0.99
same,normalized growth,"locus YER016W, strain bim1, active compounds read low",1.02
same,normalized growth,"locus YER111C, strain swi4, active compounds read low",1.01
same,normalized growth,"locus YER155C, strain BEM2 (second series), active compounds read low",0.926
same,normalized growth,"locus YFR010W, strain ubp6, active compounds read low",0.985
same,normalized growth,"locus YGL167C, strain pmr1, active compounds read low",1
same,normalized growth,"locus YGL173C, strain kem1, active compounds read low",1.01
same,normalized growth,"locus YGL227W, strain vid30, active compounds read low",1.03
same,normalized growth,"locus YGL240W, strain doc1, active compounds read low",0.987
same,normalized growth,"locus YGL253W, strain hxk2, active compounds read low",1.01
same,normalized growth,"locus YHR013C, strain ard1, active compounds read low",1
same,normalized growth,"locus YHR027C, strain rpn1, active compounds read low",0.995
same,normalized growth,[1],1.03
same,normalized growth,[2],1.01
same,normalized growth,"locus YHR142W, strain chs7, active compounds read low",1
same,normalized growth,"locus YJL092W, strain hpr5, active compounds read low",1.01
same,normalized growth,"locus YJL095W, strain BCK1 (second series), active compounds read low",0.994
same,normalized growth,[3],0.992
same,normalized growth,"locus YJL115W, strain asf1, active compounds read low",1.01
same,normalized growth,"locus YJL129C, strain trk1, active compounds read low",1.03
same,normalized growth,"locus YJL154C, strain vps35, active compounds read low",1.02
same,normalized growth,"locus YJL164C, strain tpk1, active compounds read low",0.937
same,normalized growth,"locus YJL166W, strain qcr8, active compounds read low",0.944
same,normalized growth,"locus YJL187C, strain SWE1, active compounds read low",0.994
same,normalized growth,[4],0.965
same,normalized growth,"locus YKL160W, strain elf1, active compounds read low",1
same,normalized growth,"locus YKR026C, strain gcn3, active compounds read low",1
same,normalized growth,"locus YKR091W, strain srl3, active compounds read low",1.02
same,normalized growth,"locus YLL001W, strain dnm1, active compounds read low",1.02
same,normalized growth,"locus YLL026W, active compounds read low",1
same,normalized growth,"locus YLL041C, strain sdh2, active compounds read low",1.01
same,normalized growth,"locus YLR027C, strain aat2, active compounds read low",0.984
same,normalized growth,[5],0.959
same,normalized growth,"locus YLR221C, strain rsa3, active compounds read low",0.907 (active)
same,normalized growth,"locus YLR258W, strain gsy2, active compounds read low",0.967
same,normalized growth,"locus YLR262C, strain YPT6 (second series), active compounds read low",0.945
same,normalized growth,"locus YLR320W, strain mms22, active compounds read low",0.97
same,normalized growth,"locus YLR342W, strain FKS1, active compounds read low",1
same,normalized growth,"locus YLR357W, strain rsc2, active compounds read low",0.787 (active)
same,normalized growth,"locus YLR370C, strain arc18, active compounds read low",1
same,normalized growth,"locus YLR384C, strain iki3, active compounds read low",1.01
same,normalized growth,"locus YML120C, strain ndi1, active compounds read low",0.936
same,normalized growth,"locus YMR058W, strain fet3, active compounds read low",0.879 (active)
same,normalized growth,"locus YMR125W, strain sto1, active compounds read low",1.03
same,normalized growth,"locus YMR129W, active compounds read low",1.01
same,normalized growth,"locus YMR205C, strain PFK2, active compounds read low",1.01
same,normalized growth,"locus YMR231W, strain pep5, active compounds read low",1.01
same,normalized growth,"locus YNL071W, strain lat1, active compounds read low",0.942
same,normalized growth,[6],0.946
same,normalized growth,"locus YNL209W, strain ssb2, active compounds read low",0.993
same,normalized growth,"locus YNL248C, strain rpa49, active compounds read low",0.796 (active)
same,normalized growth,"locus YNL322C, strain KRE1 (second series), active compounds read low",1
same,normalized growth,"locus YNR049C, strain mso1, active compounds read low",1.01
same,normalized growth,"locus YOR001W, strain rrp6, active compounds read low",0.89 (active)
same,normalized growth,"locus YOR070C, strain gyp1, active compounds read low",1
same,normalized growth,"locus YOR080W, strain dia2, active compounds read low",1.01
same,normalized growth,"locus YOR083W, strain WHI5, active compounds read low",0.978
same,normalized growth,"locus YOR106W, strain vam3, active compounds read low",0.849 (active)
same,normalized growth,[7],1.03
same,normalized growth,"locus YOR265W, strain rbl2, active compounds read low",1
same,normalized growth,"locus YOR270C, strain vph1, active compounds read low",0.977
same,normalized growth,"locus YOR290C, strain snf2, active compounds read low",0.991
same,normalized growth,"locus YPL051W, strain arl3, active compounds read low",0.949
same,normalized growth,"locus YPL078C, strain atp4, active compounds read low",1
same,normalized growth,"locus YPL106C, strain sse1, active compounds read low",0.95
same,normalized growth,"locus YPL240C, strain hsp82, active compounds read low",1.02
same,normalized growth,[8],1.01
